Test results taken from PubChem BioAssay (NCI).
Compounds without any hit were thinned out: in the full panel of roughly 83,000, 20% have a hit.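 48-hour exposure, single concentration, 96-well plates; percent growth endpoint where 0 means no net growth. Active: below 10.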 Active and inactive are the calls of the source.

Test system: OVCAR-4 ovarian
Experiment: NCI-60 one-dose screen, 48 h (100 = growth as untreated, 0 = no growth, -100 = all killed)
Conditions: 10 µM unless noted

Row | Compound | growth
1 | CC1=NN(c2ccccc2Cl)C(=O)/C1=C\c1cn(S(=O)(=O)c2ccc(C)cc2)c2ccccc12 | 103% (inactive)
2 | O=c1c(O)cccn1CCCNCCCN(CCCn1cccc(O)c1=O)CCCn1cccc(O)c1=O | 101% (inactive)
3 | O=C1OCC/C1=C\OCCCO/C=C1\CCOC1=O | 99.5% (inactive)
4 | O=C(Nc1cccc2ccccc12)c1cc2c(cc1Br)OCO2 | 83.5% (inactive)
5 | NC(=O)SCC(=O)Nc1ccccc1-c1ccccc1 | 111% (inactive)
6 | Cn1[nH]cc(/C=N/C(N)=O)c1=O | 106% (inactive)
7 | c1ccc2c(c1)[nH]c1c2cc[n+]2cc3c(cc12)CCCC3 | 38.9% (inactive)
8 | CN1CCCC1c1cccnc1 (stereo not drawn) | 104% (inactive)
9 | Cn1cc(-c2nc(-c3c[nH]c4ncccc34)cs2)c2cccnc21 | 70.4% (inactive)
10 | S=C(c1ccccc1)N1CCN(c2cccc(Cl)c2)CC1 | 120% (inactive)
11 | O=C1NC(=O)/C(=C\c2ccccc2)C2=C1CCCC2 | 91.2% (inactive)
12 | C[C@]12CC[C@@H]3c4ccc(O)c([N+](=O)[O-])c4CC[C@H]3[C@@H]1CC[C@@H]2NS(=O)(=O)c1ccc(C(F)(F)F)cc1 | 31% (inactive)
13 | O=C(Oc1ccc[nH]c1=O)c1cccc(Cl)c1 | 54.6% (inactive)
14 | COc1ccc(Cn2cc3c(c2-c2ccccc2)CCc2cncnc2-3)cc1 | 93.1% (inactive)
15 | Cn1cc(-c2csc(-c3cn(C)c4ncccc34)n2)c2cc(Br)cnc21 | 92.1% (inactive)
16 | C[n+]1ccc(Nc2ccc(NC(=O)c3ccc(Nc4cc[n+](C)c5ccc(N)cc45)cc3)cc2)cc1 | 103% (inactive)
17 | Cc1cc2c(cc1[N+](=O)[O-])NC(CNC(C)C)CC2 (stereo not drawn) | 95.1% (inactive)
18 | CC(=O)Oc1c(C)c(OC(C)=O)c2c(c1C(C)=O)OC1CC(=O)C(C(C)=O)=C(O)C21C (stereo not drawn) | 99% (inactive)
19 | CCOC(=O)c1c2c(c(C)n1Cc1ccc(OC)cc1)-c1nc(N)ncc1CC2 | 112% (inactive)

Row | Compound | growth
20 | COc1ccc2nccc(/C=C/c3ccnc4ccc(OC)cc34)c2c1 | 104% (inactive)
21 | Cc1cc2cn3c4cccnc4[nH]c(=O)c3c2cc1C | 47.9% (inactive)
22 | COc1ccc2nc(-c3ccc(-n4cncc4-c4ccc(OC)c(N)c4)cc3)sc2c1 | 87% (inactive)
23 | COc1cc2c(c(OC)c1OC)CCc1cnoc1-2 | 95% (inactive)
24 | C=C(C)[C@H]1CC/C(C)=C/CC[C@]2(C)O[C@H]2CC/C(C=O)=C\C1O (stereo partly drawn) | 109% (inactive)
25 | COc1ccc2c(c1)[nH]c(=O)c1c3cc(OC)c(OC)cc3cn21 | 44.2% (inactive)
26 | Nc1nc(Cl)c2[nH]cnc2n1 | 101% (inactive)
27 | O=C(Nc1ncc([N+](=O)[O-])s1)c1cccc([N+](=O)[O-])c1 | 40.5% (inactive)
28 | Cc1ccc([N+](=O)[O-])cc1NC(=O)Nc1cccc(F)c1 | 50.3% (inactive)
29 | OC(CCC(O)(c1ccccc1)c1ccccc1)(c1ccccc1)c1ccccc1 | 99.4% (inactive)
30 | COc1ccc(/C(=C2\O[C@@H]([C@H](O)CO)[C@H]3OC(C)(C)O[C@@H]23)c2cc(OC)c(OC)c(OC)c2)cc1O | 104% (inactive)
31 | CCC(c1ccccc1)c1noc(CCN(CC)CC)n1 (stereo not drawn) | 109% (inactive)
32 | O=C(Nc1ccc(Nc2ccncc2)cc1)c1ccc(Nc2ccnc3ccc([N+](=O)[O-])cc23)cc1[N+](=O)[O-] | 91.1% (inactive)
33 | CC12CCCCC1C(C(N)=O)C(=O)O2 (stereo not drawn) | 101% (inactive)
34 | CCOC(=O)c1c2c(c(C)n1Cc1ccccc1)-c1nc(N)ncc1CC2 | 105% (inactive)
35 | Nc1ncc(-c2cnn(C3CCNCC3)c2)cc1-c1nc2cc(Cl)ccc2o1 | -83.1% (active)
36 | COc1ccc(OC)c2c1[nH]c(=O)c1c3ccccc3cn21 | -29% (active)
37 | CCC(CCC(C)C1CCC2C3CC=C4CC(O)CCC4(C)C3CCC12C)C(C)C (stereo not drawn) (tested in a mixture with another compound) | 93.7% (inactive)
38 | CCOC(=O)c1c(C)nc(C)c(C(=O)OCC)c1-c1cccnc1 | 97.8% (inactive)
